The values below come from PubChem BioAssay (EPA / NIEHS).

Experiment [1] has as its target Nucleoli Translocation, AR (gene 367) (UniProt P10275). Put plainly: UPITT_HCI_U2OS_AR_TIF2_Nucleoli_Agonist: University of Pittsburgh U2OS Androgen Receptor-Transcriptional Intermediary Factor 2 (AR-TIF2) Agonism High Content Imaging Assay for Nucleoli Translocation (AID 2283998). An outline of the steps:
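Readout is red (AR-RFP) fluorescence localized to nucleoli, measured by high-content imaging and analysed for increase relative to DMSO. Compound series spanned 0.195 to 50 uM final in 0.5% DMSO.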

For experiment [2], the target named is Ratio of Nucleoli Translocation and Cytoplasm, AR (gene 367) (UniProt P10275). Put plainly: UPITT_HCI_U2OS_AR_TIF2_Nucleoli_Cytoplasm_Ratio_Agonist: University of Pittsburgh U2OS Androgen Receptor-Transcriptional Intermediary Factor 2 (AR-TIF2) Agonism High Content Imaging Assay for Ratio of Nucleoli Translocation and Cytoplasm (AID 2284000).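 Also: hits raise the red nucleolar to cytoplasm ratio above vehicle.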 An outline of the steps: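 Primary screen at 20 uM final (0.2% DMSO), then triplicate confirmation and dose-response from 0.195 to 50 uM final (0.5% DMSO). Cells: U2OS with AR-RFP and TIF2-GFP. Endpoint is the nucleoli/cytoplasm red-fluorescence ratio, gain-of-signal vs DMSO.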

The nature of experiment [3]: CCTE_Simmons_MITO_basal_resp_rate: CCTE's HepG2 Seahorse XF Respirometric Screening Assay at Basal Respiratory State, Simmons Lab (AID 2284001; active = hit-call score of the fitted dose curve at least 0.9, where 1 is the maximum; inactive = score below 0.9). As to conditions: actives raise or lower the signal. An outline of the steps: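 Readout is oxygen consumption rate after test compound injection, measured by Seahorse XF in HepG2 cells. Seven concentrations from 125 nM up to 100 uM final are tested, and activity in either direction is fitted against DMSO.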

The nature of experiment [4]: CCTE_Simmons_MITO_max_resp_rate: CCTE's HepG2 Seahorse XF Respirometric Screening Assay at Maximal Respiratory State [uncoupled], Simmons Lab (AID 2284002; active = hit-call score of the fitted dose curve at least 0.9, where 1 is the maximum; inactive = score below 0.9). The settings on record: actives raise or lower the signal. The method, boiled down:
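Read-out is oxygen consumption rate at maximal respiration, taken after FCCP uncoupling of compound-treated HepG2 cells. Seven final concentrations from 125 nM to 100 uM were tested, each in three biological replicates.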

A further experiment relates to DIO1 (gene 1733). Put plainly: CCTE_GLTED_hDIO1: CCTE's human Deiodinase 1 (DIO1) Inhibition Assay, Great Lakes Toxicology and Ecology Division (GLTED) Lab (AID 2283987).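 Also: isolated human DIO1 enzyme in a cell-free setup rather than cells; enzyme activity read as free iodide liberated from substrate via Sandell-Kolthoff colorimetry.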 An outline of the steps:
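Inhibition of human deiodinase 1 is scored as reduced iodide liberation after a 3 h enzyme–chemical incubation, detected colorimetrically by the Sandell-Kolthoff reaction against DMSO controls.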

Experiment [5] concerns the target Nucleoli Translocation, AR (gene 367) (UniProt P10275). Put plainly: UPITT_HCI_U2OS_AR_TIF2_Nucleoli_Antagonist: University of Pittsburgh U2OS Androgen Receptor-Transcriptional Intermediary Factor 2 (AR-TIF2) Antagonism High Content Imaging Assay for Nucleoli Translocation (AID 2283997). The method, boiled down:
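An antagonist-mode imaging screen: engineered U2OS (AR-RFP, TIF2-GFP) exposed to 20 uM compound, 0.2% DMSO. Activity reflects nucleolar red fluorescence change relative to DHT baseline.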

For experiment [6], the target named is Ratio of Nucleoli Translocation and Cytoplasm, AR (gene 367) (UniProt P10275). Put plainly: UPITT_HCI_U2OS_AR_TIF2_Nucleoli_Cytoplasm_Ratio_Antagonist: University of Pittsburgh U2OS Androgen Receptor-Transcriptional Intermediary Factor 2 (AR-TIF2) Antagonism High Content Imaging Assay for Ratio of Nucleoli Translocation and Cytoplasm (AID 2283999).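 Also: antagonists lower the DHT-driven ratio of nucleolar to cytoplasmic red signal.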 An outline of the steps: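 High-content imaging of red fluorescence ratio, nucleoli versus cytoplasm, in U2OS expressing AR-RFP and TIF2-GFP, fitted relative to DHT. Compounds tested once at 20 uM final, then 0.195 to 50 uM final in serial dilution.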

Experiment [7] in a line: CCTE_Harrill_HTTr_Apoptosis_DMEM_24hr: (Pilot) CCTE's 24-hour Apoptosis Assessment for the High-Throughput Transcriptomics (HTTr) Platform, in MCF-7 cells cultured in DMEM + 10% fetal bovine serum, Harrill Lab (AID 2283983; active = hit-call score of the fitted dose curve at least 0.9, where 1 is the maximum; inactive = score below 0.9). An outline of the steps: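 Caspase-3/7 activity read by high-content imaging (CellEvent Green reagent) 24 h after dosing. MCF-7 cells grown in DMEM with 10% FBS received an eight-point concentration series; fits were bidirectional versus DMSO.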

Experiment [8] in a line: CCTE_Harrill_HTTr_Apoptosis_PRF_DMEM_6hr: (Pilot) CCTE's 6-hour Apoptosis Assessment for the High-Throughput Transcriptomics (HTTr) Platform, in MCF-7 cells cultured phenol red-free DMEM + 10% charcoal-stripped fetal bovine serum, Harrill Lab (AID 2283984; active = hit-call score of the fitted dose curve at least 0.9, where 1 is the maximum; inactive = score below 0.9). The source says: (§1) This is a cell-based assay that evaluates apoptosis using high content imaging to evaluate activation of caspase-3/7 using the CellEvent Caspase 3/7 Green detection reagent in 384-well format.One of seven assay components measured from the CCTE_Harrill_HTTr_Apoptosis assay. This was part of a pilot experiment. This is a cell-based assay that evaluates apoptosis in MCF-7 cells cultured in phenol red-free DMEM + 10% charcoal-stripped fetal bovine serum. High content imaging is used to evaluate activation of caspase-3/7 using the CellEvent Caspase 3/7 Green detection reagent. Measurements are taken at 6 hours after chemical dosing in 384-well format.The assay component endpoint CCTE_Harrill_HTTr_Apoptosis_PRF_DMEM_6hr was analyzed with bidirectional fitting relation to DMSO as the negative control and baseline of activity. Using a type of viability reporter, gain-of-signal activity can be used to evaluate activation of caspase-3/7 using the CellEvent Caspase 3/7 Green detection reagent to understand changes in apoptosis. To generalize the intended target to other relatable targets, this assay endpoint is annotated to cell cycle, where the subfamily is apoptosis.
Chemicals were tested in MCF7 cells in an eight point dilution series with a six hour exposure duration.

Experiment [9] can be described thus: CCTE_Harrill_HTTr_Apoptosis_PRF_DMEM_24hr: (Pilot) CCTE's 24-hour Apoptosis Assessment for the High-Throughput Transcriptomics (HTTr) Platform, in MCF-7 cells cultured in phenol red-free DMEM + 10% charcoal-stripped fetal bovine serum, Harrill Lab (AID 2283986; active = hit-call score of the fitted dose curve at least 0.9, where 1 is the maximum; inactive = score below 0.9).
Text: as §1, with “24” for “6”, “CCTE_Harrill_HTTr_Apoptosis_PRF_DMEM_24hr” for “CCTE_Harrill_HTTr_Apoptosis_PRF_DMEM_6hr”
Chemicals were tested in MCF7 cells in an eight point dilution series with a twenty-four hour exposure duration.

Inconclusive results are not listed. Calls of active or inactive are those of the source. The calls were made as follows, unless noted: active = hit-call score of the fitted dose curve at least 0.9, where 1 is the maximum; inconclusive = response in the unintended direction; inactive = score below 0.9.

Nucleoli Translocation, AR (gene 367), sequence (P10275 whole entry, looked up): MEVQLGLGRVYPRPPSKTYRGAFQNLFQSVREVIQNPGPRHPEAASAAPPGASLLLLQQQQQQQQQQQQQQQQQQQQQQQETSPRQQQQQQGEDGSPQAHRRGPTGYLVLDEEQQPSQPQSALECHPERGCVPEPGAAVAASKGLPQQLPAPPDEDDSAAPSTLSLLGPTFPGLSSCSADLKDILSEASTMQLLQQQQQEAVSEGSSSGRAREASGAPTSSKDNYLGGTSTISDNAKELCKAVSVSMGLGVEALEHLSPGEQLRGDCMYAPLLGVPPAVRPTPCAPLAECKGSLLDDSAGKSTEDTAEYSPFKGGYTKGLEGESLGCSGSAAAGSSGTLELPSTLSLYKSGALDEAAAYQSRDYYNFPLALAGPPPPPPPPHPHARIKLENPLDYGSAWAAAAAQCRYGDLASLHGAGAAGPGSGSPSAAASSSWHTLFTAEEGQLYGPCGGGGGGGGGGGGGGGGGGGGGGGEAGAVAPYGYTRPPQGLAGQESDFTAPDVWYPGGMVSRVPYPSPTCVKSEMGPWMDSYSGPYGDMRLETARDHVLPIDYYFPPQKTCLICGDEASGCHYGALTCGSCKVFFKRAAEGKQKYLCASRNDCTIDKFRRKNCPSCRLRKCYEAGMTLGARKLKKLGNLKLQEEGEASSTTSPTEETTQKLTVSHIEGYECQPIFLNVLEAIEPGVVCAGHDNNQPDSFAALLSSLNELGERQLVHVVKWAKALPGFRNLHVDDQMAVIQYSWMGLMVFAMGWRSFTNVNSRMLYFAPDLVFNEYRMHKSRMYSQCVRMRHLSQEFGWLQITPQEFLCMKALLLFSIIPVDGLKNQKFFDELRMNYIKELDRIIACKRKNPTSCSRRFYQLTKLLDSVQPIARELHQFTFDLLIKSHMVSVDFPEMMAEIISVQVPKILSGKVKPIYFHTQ
Ratio of Nucleoli Translocation and Cytoplasm, AR (gene 367), sequence (P10275 whole entry, looked up): as above

Consider `C1N2CN3CN1CN(C2)C3`, for which the molecule was called inactive in experiment [1] and in [2].

In general, AC50 refers to the concentration giving half of the maximal activity seen. Turning to `CC(C)=CCC/C(C)=C/CO`, the AC50 in experiment [3] was 45.7 µM (active). In addition, the molecule was classed as inactive in experiment [4].

In the case of `CC(C)CC(C)(O)C#CC(C)(O)CC(C)C` (centres undefined), the AC50 was 50 µM (active) in experiment [3] and 37.8 µM (active) in [4].

`COc1ccc(/C=C/S(=O)(=O)NC(=O)c2ccc(C)cc2Cl)cc1`: the values for the AC50 in experiment [3] and in experiment [4] were 24.6 µM (active) and 15.2 µM (active), respectively.

For `CCOc1cccc(-n2cc(C(=O)N3CCN(c4cc(C(=O)O)c5ccccc5c4)CC3)nc2-c2ccc(C)cc2)c1`, the AC50 in the experiment on DIO1 (gene 1733) was 151 µM (active); in experiment [5], 78.4 µM (active). Further, the outcome in experiment [6], in experiment [2], in [3] and in experiment [4] was inactive.

For the molecule `O=C(CCCCCCCCc1cccnc1)N1CCC(C=C(c2ccccc2)c2ccccc2)CC1`, the molecule was called inactive in [5], in [6], in [3] and in [4].

Regarding `CCCCC(CC)COC(=O)c1ccc(C(=O)OCC(CC)CCCC)cc1` (centres undefined), the result in experiment [5] and in experiment [1] was inactive.

`CNS(=O)(=O)c1cc(C(=O)N2CCC(CCN3C4CCC3CC(n3c(C)nc5ccccc53)C4)(c3cccc(F)c3)CC2)c(Cl)cc1F` (centres undefined): the molecule was called inactive in experiment [5] and in [6].

Consider `CC[C@H](C)C(=O)O[C@H]1C[C@@H](C)C=C2C=C[C@H](C)[C@H](CC[C@@H]3C[C@@H](O)CC(=O)O3)[C@H]21`, for which the outcome in [7], in experiment [8] and in experiment [9] was inactive. Moreover, the AC50 with DIO1 (gene 1733) was 48.1 µM (active).

In the case of `Cc1[nH]cnc1C[C@H]1CCc2c(C)c3ccccc3n2C1=O`, in [3], the AC50 was 30.5 µM (active). In experiment [4], the result was inactive.

With `CC(C)=CCCC(C)CCO` (centres undefined), the molecule was called inactive in experiment [5], in experiment [1], in experiment [6] and in [2].

`CC(C)c1cccc(C(C)C)c1N1C(=O)c2ccc(O)cc2C1=O`: the AC50 is 20 µM (active) in experiment [3] and 20.3 µM (active) in experiment [4].

For `Fc1ccccc1[C@@H](F)COC1CCC(Nc2ncnc3[nH]ncc23)CC1` (some centres undefined), the AC50 in experiment [5] was 18.3 µM (active); in experiment [3], 14.1 µM (active); in [4], 13.8 µM (active). The result in [1] and in experiment [6] was inactive.

Turning to `Oc1ccc2c(c1)-c1ccccc1C2`, the results for the AC50 in experiment [5], in experiment [1] and in experiment [6] were 12 µM (active), 76.6 µM (active) and 7.43 µM (active), respectively. The outcome in [2] was inactive.

Take `CCCN(C1CCN(C(=O)C2CCNCC2)CC1)[C@@H]1CCc2ccc(OC)cc2C1`: the molecule was classed as inactive in experiment [5], in [1] and in experiment [6].

On to `CC(C)=CCCC(C)=CC=O`, for which the call in experiment [3] and in experiment [4] was inactive.

Take `Cc1ccc(O)cc1`: the call in experiment [1] and in experiment [2] was inactive.

Turning to `CC1(C)C(=O)N(Br)C(=O)N1Br`, the call in [5], in experiment [1], in [6] and in [2] was inactive.

On to `Cn1c(=O)cc(Oc2ccc(F)cc2F)c2cnc(NCC(C)(C)O)nc21`, for which the outcome in [3] and in experiment [4] was inactive.

In the case of `CCn1nc(Cc2ccccc2)cc1C1CCN(C[C@H]2C[C@H](N(C)[C@@H](C(=O)O)C(C)C)C[C@@H]2c2cccc(F)c2)CC1`, the AC50 in experiment [3] is 27.8 µM (active). Moreover, the molecule was called inactive in experiment [4].

Consider `O=C(O)c1cc(N=Nc2ccc(S(=O)(=O)Nc3ccccn3)cc2)ccc1O`, for which, in the experiment with DIO1 (gene 1733), the AC50 is 27.3 µM (active).

With `CCC(C)(C)C(=O)O[C@H]1C[C@@H](C)C=C2C=C[C@H](C)[C@H](CC[C@@H]3C[C@@H](O)CC(=O)O3)[C@H]21`, the outcome in [7], in experiment [8] and in experiment [9] was inactive. Further, in the experiment on DIO1 (gene 1733), the AC50 was 49 µM (active).

For the molecule `O=C(OC[C@H]1O[C@@H](OC(=O)c2cc(O)c(O)c(OC(=O)c3cc(O)c(O)c(O)c3)c2)[C@H](OC(=O)c2cc(O)c(O)c(OC(=O)c3cc(O)c(O)c(O)c3)c2)[C@@H](OC(=O)c2cc(O)c(O)c(OC(=O)c3cc(O)c(O)c(O)c3)c2)[C@@H]1OC(=O)c1cc(O)c(O)c(OC(=O)c2cc(O)c(O)c(O)c2)c1)c1cc(O)c(O)c(OC(=O)c2cc(O)c(O)c(O)c2)c1`, the AC50 with DIO1 (gene 1733) is 17.7 µM (active).

Turning to `COc1ccc2sc(C(=O)Nc3nnn[nH]3)c(OC(C)C)c2c1`, the molecule was called inactive in experiment [3] and in experiment [4].

For the molecule `O=C(O)c1cccc(N(Cc2cccnc2)c2ccc(OC(F)F)c(OC(F)F)c2)c1`, the AC50 was 22.1 µM (active) in experiment [5] and 1.03 µM (active) in experiment [3]. Moreover, the outcome in experiment [1], in experiment [6], in [2] and in [4] was inactive.

As to `COc1cccc(-c2ccc(/C=C\CN3CCCCCC3)cc2Cl)c1`, in experiment [3], the result was inactive. Further, the AC50 in experiment [4] was 65.8 µM (active).

Take `Nc1nc2ncc(CNc3ccc(C(=O)N[C@@H](CCC(=O)O)C(=O)O)cc3)nc2c(=O)[nH]1`: the molecule was called inactive in experiment [5] and in experiment [2].

For the molecule `CCOC(=O)COc1ccc2c(c1)CC(NCC(O)c1cccc(Cl)c1)CC2` (centres undefined), the AC50 is 32.9 µM (active) in [3] and 62.7 µM (active) in experiment [4].

As for `CCNc1ccccc1`, the molecule was classed as inactive in experiment [5], in [1], in experiment [6] and in [2].

Turning to `C=CCCCCCCCCC(=O)O`, the AC50 in experiment [3] is 35.1 µM (active). In addition, the result in experiment [4] was inactive.

For `CCOC(=O)c1ccc(C2CCC(NC[C@H](O)COc3ccc(O)c(NS(C)(=O)=O)c3)CC2)cc1` (some centres undefined), the AC50 in the experiment on DIO1 (gene 1733) is 95 µM (active). The result in [3] and in experiment [4] was inactive.

In the case of `O=c1[nH]c2ccc(S(=O)CCN3CCC(Cc4ccc(F)cc4)CC3)cc2o1` (centres undefined), the AC50 was 49.7 µM (active) in experiment [3] and 35.5 µM (active) in experiment [4].

As to `Cc1ccc(N)cc1O`, the AC50 in experiment [5] is 37 µM (active); in experiment [3], 50 µM (active); in experiment [4] it was 60.5 µM (active). Moreover, the call in experiment [1], in experiment [6] and in experiment [2] was inactive.

On to `Nc1cccc(N)c1`, for which the result in experiment [3] and in experiment [4] was inactive.

For the molecule `CCCCCCc1ccc(O)cc1O`, the AC50 is 128 µM (active) in the experiment on DIO1 (gene 1733); 14.4 µM (active) in [5]; 14.2 µM (active) in experiment [1]; 14.8 µM (active) in [2]; 20.4 µM (active) in [3]; 41.4 µM (active) in experiment [4]. Further, in experiment [6], the result was inactive.

Consider `Cc1c(-c2cccnc2)c2ccccc2n1CCCCC(=O)O`, for which the AC50 in experiment [3] is 26.7 µM (active). Further, the molecule was classed as inactive in experiment [4].

As for `CN(C)c1ccc(N=NS(=O)(=O)O)cc1`, the molecule was called inactive in experiment [5], in experiment [6] and in [2].
